CRE Fsk mod = CRE-bla signaling modulation under forskolin stimulation; hit rate 2.5% among 71,000; Potency, µM (highest dose often 38.2 µM), actives largely listed as activators; CHO CRE-bla reporter (cAMP response element driving beta-lactamase), forskolin EC10, beta-lactamase ratio; active = well fitted activation curve with a large enough effect in the signal ratio, with a control signal flat, not every such curve was filed as active; inconclusive = small, poorly fitted or top-dose-only effect, or effect the other way, or a change in a side signal; the % refers to the signal ratio
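Using CellSensor CRE-bla CHO cells in Opti-MEM with 0.5% dialyzed FBS, compounds were titrated with EC10 NKH 477 for 3 h at 37 °C. CCF4 ratio (460/530 nm) gave %Activity; AC50 derived.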
ERK AVP inh = inhibitors of vasopressin-stimulated ERK signaling pathway; Potency, µM (top dose mostly 57.5 µM), usual class: inhibitors; hit rate 0.99% among 72,000; HEK293-V1b, vasopressin-stimulated pERK AlphaScreen; note: nearly all actives have a fitted effect of over 55% in size
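Overnight-seeded V1b-HEK293 cells in 1% FBS got compound, then vasopressin (25 nM final, 5 min, 37C), then lysis buffer. AlphaScreen detection of phospho-ERK; activity normalized to basal and full-stimulation controls.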
HEK293 cAMP ctrl = parental HEK293 cAMP activation (counter-screen) | parental HEK293 CNG cAMP sensor, membrane potential fluorescence | Potency, µM (top dose mostly 57.1 µM), actives largely listed as activators | hit rate 2.5% among 73,000 | AID 938; note: nearly all actives have a fitted effect of over 55% in size
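Counterscreen for endogenous-receptor signalling: CNG-channel HEK 293 cells report cAMP rise by membrane depolarization. After 60 min dye equilibration with 100 uM RO 20-1724, compounds incubated 30 min before bottom-read fluorescence at 590 nm.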
TSHR ag = activates the human thyroid stimulating hormone receptor | HEK293-CNG-TSHR cells (CNG channel as cAMP sensor), membrane potential dye, cAMP | hit rate 0.48% among 73,000 | Potency, µM (highest dose often 57.1 µM), usual class: activators | AID 926; active = well fitted activation curve with a large enough effect in the main read-out, with a control signal flat, not every such curve was filed as active; inconclusive = small, poorly fitted or top-dose-only effect, or a change in a side signal; inactive = no such curve, though single readings can be large or run the other way; reference of the percent scale not stated here;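 note: the control signal comes from parental cells without the receptor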
Target sequence (P16473 whole entry, looked up): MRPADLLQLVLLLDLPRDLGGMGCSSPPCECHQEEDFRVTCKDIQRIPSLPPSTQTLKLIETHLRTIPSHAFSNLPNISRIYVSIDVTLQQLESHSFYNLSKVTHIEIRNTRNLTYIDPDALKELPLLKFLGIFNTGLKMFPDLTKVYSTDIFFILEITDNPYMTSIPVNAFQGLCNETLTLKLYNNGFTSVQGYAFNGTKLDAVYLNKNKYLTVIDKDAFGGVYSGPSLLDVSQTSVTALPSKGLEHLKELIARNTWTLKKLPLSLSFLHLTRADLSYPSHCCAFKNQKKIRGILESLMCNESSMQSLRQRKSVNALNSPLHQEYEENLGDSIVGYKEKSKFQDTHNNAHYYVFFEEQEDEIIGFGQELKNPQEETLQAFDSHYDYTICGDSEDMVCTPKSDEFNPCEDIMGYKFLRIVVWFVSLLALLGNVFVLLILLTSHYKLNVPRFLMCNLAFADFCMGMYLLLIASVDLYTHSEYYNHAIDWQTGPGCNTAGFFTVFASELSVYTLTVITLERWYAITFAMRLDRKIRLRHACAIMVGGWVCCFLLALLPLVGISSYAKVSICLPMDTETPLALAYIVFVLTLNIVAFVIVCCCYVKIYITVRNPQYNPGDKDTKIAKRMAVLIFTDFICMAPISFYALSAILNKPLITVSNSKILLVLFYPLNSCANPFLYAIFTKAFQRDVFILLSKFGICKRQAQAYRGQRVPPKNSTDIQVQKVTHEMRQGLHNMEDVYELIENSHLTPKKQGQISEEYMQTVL
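cAMP rise detected as CNG-channel membrane depolarization by fluorescent dye (emission 590 nm), 30 min after compound, following 60 min dye loading containing 100 uM RO 20-1724 at room temperature. Cells: TSHR/CNG HEK 293, with parental CNG HEK 293 as control.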
Large screens that a line does not name were inactive. Only some compounds are listed: those with a hit (about 6% of all), similar ones and a draw of the others. Unless noted, calls come from the whole dose curve; as a rule, active = well fitted curve in the direction sought with a large enough effect; inconclusive = small, poorly fitted or top-dose-only effect, or another doubt; inactive = no such curve, though single readings can be large; an effect the other way counts as inactive or inconclusive.

CC1(C)COCN1COC1CCCCC1	none
CCC(=O)O[C@@H]1[C@H](C)O[C@H](O[C@H]2[C@@H](N(C)C)[C@H](O)[C@@H](O[C@@H]3[C@@H](CC=O)C[C@@H](C)[C@@H](O)/C=C\C=C/C[C@@H](C)OC(=O)C[C@@H](OC(=O)CC)[C@H]3OC)O[C@H]2C)C[C@]1(C)O	none
COC(=O)C(/C=C/C(C)Cc1cc(Br)cc(OCc2ccccc2)c1OC)OCc1ccccc1 (centres undefined)	none (no result: CRE Fsk mod)
c1ccc(Cn2c(-c3cccs3)nc3nc4ccccc4nc32)cc1	none
N#CC1=C(N)OC2=C(CCC/C2=C/c2ccoc2)C1c1ccoc1 (centres undefined)	TSHR ag 25µM
CCn1c2ccccc2c2nnc(SCC(=O)OCN3C(=O)c4ccccc4C3=O)nc21	CRE Fsk mod inconclusive
Cc1cc(C)nc(SC2=CS(=O)(=O)c3ccccc32)n1	none
COc1cc(C=O)c([N+](=O)[O-])cc1OC	none (no result: CRE Fsk mod)
CCC(C)(C)n1nnnc1C(c1ccc(C)cc1)N1CCCC1 (centres undefined)	HEK293 cAMP ctrl 25µM, TSHR ag inconclusive
CCNc1ncc2nc(-c3cccc(C#N)c3)c(=O)n(C)c2n1	CRE Fsk mod 2µM
O=C(O)[C@H]1CCCC[C@@H]1C(=O)Nc1nc2ccccc2[nH]1	none
CCC(c1nnnn1CCc1ccccc1)N(Cc1ccco1)Cc1cc2c(C)ccc(C)c2[nH]c1=O (centres undefined)	HEK293 cAMP ctrl inconclusive, TSHR ag inconclusive
Cc1nc(N2CCN(c3ccccc3)CC2)c2c3c(sc2n1)CCC3	CRE Fsk mod 3.98µM, TSHR ag 15.8µM
Cc1ccccc1-n1c(C)nc2ccccc21	TSHR ag 25.1µM
Clc1ccc(OCCCc2nc(-c3cccnc3)no2)c(Cl)c1	HEK293 cAMP ctrl 15.8µM, TSHR ag inconclusive
Brc1ccccc1-c1nnc(CSc2nnnn2-c2ccccc2)o1	none
CCOC(=O)Cc1nnc(NC(=O)CSc2nnc3c4ccccc4n(C(C)C)c3n2)s1	CRE Fsk mod 10µM
CC(C)CCn1c(SCC#N)nc2c(sc3ccccc32)c1=O	CRE Fsk mod 0.398µM, HEK293 cAMP ctrl inconclusive, TSHR ag inconclusive
CCC(Sc1ccc2nnc(-c3ccc(OC)c(OC)c3)n2n1)C(=O)O (centres undefined)	none
Cc1noc(C)c1C(=O)N1CCC2(CCCN(C(=O)Nc3cccc(F)c3)C2)CC1	none
O=C1OC(C2=CCCCC2)=NC12CC2	none (no result: CRE Fsk mod)
Cc1nc(-n2nnc3ccccc32)c2c3c(sc2n1)CCCC3	CRE Fsk mod inconclusive, HEK293 cAMP ctrl 20µM, TSHR ag inconclusive
CN(C)c1ccc(-c2nn3c(-c4ccccc4Cl)nnc3s2)cc1	CRE Fsk mod 2.5µM, HEK293 cAMP ctrl inconclusive, TSHR ag inconclusive
CSc1nc(NCc2ccco2)c2c3c(sc2n1)CN(C)CC3	HEK293 cAMP ctrl 25µM, TSHR ag inconclusive
CCOC(=O)c1cc2c(=O)n3ccccc3nc2n(CCOC)c1=NC(=O)c1ccncc1	CRE Fsk mod inconclusive
Cn1c(=NC(=O)C2CCN(S(=O)(=O)c3cccs3)CC2)sc2ccccc21	TSHR ag 25.1µM
COc1ccc(-n2c(=O)c(C)nc3cnc(N4CCNCC4)nc32)cc1	CRE Fsk mod 13µM
COc1ccccc1NC(=O)CSc1nnc(-c2ccccn2)n1Cc1ccco1	CRE Fsk mod 10µM (no result: TSHR ag)
COc1ccc(CNc2ccnc(-c3ccccc3Cl)n2)c(OC)c1	HEK293 cAMP ctrl 10µM, TSHR ag inconclusive
COC(=O)C1=C(C)NC(C)=C(C(=O)OCCN(C)Cc2ccccc2)[C@@H]1c1cccc([N+](=O)[O-])c1	none
O=C(O)c1cccc(C[C@H](Br)C(=O)O)c1	none
COc1cccc(Cn2c(=O)c(-c3cccc(C#N)c3)nc3cnc(N4CCOCC4)nc32)c1	CRE Fsk mod 0.5µM
O=c1[nH]c(=S)[nH]c(-c2ccccc2)c1Cc1c(O)ccc2ccccc12	HEK293 cAMP ctrl 2.5µM, TSHR ag inconclusive
O=S1(=O)C=C(Sc2nc3ccccc3s2)c2ccccc21	ERK AVP inh 12.6µM

Bioassay records deposited in PubChem by National Center for Advancing Translational Sciences (NCATS).
